Assay results from PubChem BioAssay (EPA / NIEHS).
Active and inactive are the calls of the source. How the source made its calls: active means hit-call score of the fitted dose curve at least 0.9, where 1 is the maximum; inactive means score below 0.9.

Legend:
[1] = molecular target: Paired box protein Pax-6 (Homo sapiens) (UniProt P26367); assay: ATG_Pax6_CIS: Attagene CIS-FACTORIAL HepG2 Assay for human Paired Box 6 (PAX6) (AID 2282956); conditions: HepG2 CIS-FACTORIAL PAX6 reporter transcription, RNA readout; actives raise or lower the signal
Sequence of Paired box protein Pax-6 (Homo sapiens) (P26367 whole entry, looked up): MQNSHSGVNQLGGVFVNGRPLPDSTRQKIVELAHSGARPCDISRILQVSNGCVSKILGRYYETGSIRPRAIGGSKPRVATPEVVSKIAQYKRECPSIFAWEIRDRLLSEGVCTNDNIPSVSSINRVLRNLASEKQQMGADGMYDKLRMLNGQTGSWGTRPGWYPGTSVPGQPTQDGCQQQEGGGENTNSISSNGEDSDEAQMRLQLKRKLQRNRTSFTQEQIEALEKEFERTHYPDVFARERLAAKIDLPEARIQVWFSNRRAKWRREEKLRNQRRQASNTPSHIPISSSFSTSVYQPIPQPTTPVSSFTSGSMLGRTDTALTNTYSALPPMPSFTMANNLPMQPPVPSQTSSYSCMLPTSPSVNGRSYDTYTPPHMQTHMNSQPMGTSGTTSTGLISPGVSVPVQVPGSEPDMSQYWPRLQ
Procedure, shortened: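 Values derive from bidirectional curve fitting of reporter mRNA signal relative to DMSO. HepG2 cells bearing transfected cis-regulated MRTUs were exposed for 24 h; transcripts were read by RT-PCR and capillary electrophoresis.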

[2] = ATG_PXRE_CIS: Attagene CIS-FACTORIAL HepG2 Assay for human Pregnane X Receptor Element (PXRE) (AID 2282957); conditions: HepG2 Attagene CIS-FACTORIAL PXRE reporter, mRNA; actives raise or lower the signal
Procedure, shortened: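 Reporter transcripts under endogenous PXR-responsive cis-regulation quantified from total RNA of transfected HepG2 cells 24 h post-dosing, via RT-PCR with fluorescent primer extension and capillary electrophoresis. Gain or loss of signal fitted against DMSO baseline.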

[3] = ATG_PPRE_CIS: Attagene CIS-FACTORIAL HepG2 Assay for human Peroxisome Proliferator-activated Response Element (PPRE) (AID 2282958); conditions: HepG2 PPRE cis-element reporter, Attagene transcription factor profiling; actives raise or lower the signal
Procedure, shortened: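 Transcript-level reporter induction in transfected HepG2 cells after 24 h chemical exposure, quantified by fluorescence from RT-PCR products separated by capillary electrophoresis.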

[4] = ATG_RORE_CIS: Attagene CIS-FACTORIAL HepG2 Assay for human RAR-related Orphan Receptor Element (RORE) (AID 2282959); conditions: HepG2 Attagene cis-factorial RORE reporter, mRNA; actives raise or lower the signal
Procedure, shortened: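 Multiplexed reporter assay measuring mRNA induction from a cis promoter element in transiently transfected HepG2 cells after 24 h treatment. Detection via RT-PCR and capillary electrophoresis fluorescence; DMSO serves as baseline.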

[5] = ATG_Sox_CIS: Attagene CIS-FACTORIAL HepG2 Assay for human SRY-box transcription factor (SOX) (AID 2282960); conditions: HepG2 Attagene cis-factorial SOX reporter, mRNA; actives raise or lower the signal
Procedure, shortened: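 Cells were transfected with reporter constructs under cis-regulatory promoters, then exposed to chemicals for 24 h. Reporter transcripts were quantified by fluorescence after RT-PCR and capillary electrophoresis; activity was fitted in both directions against DMSO.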

[6] = molecular target: Transcription factor Sp1 (Homo sapiens) (UniProt P08047); assay: ATG_Sp1_CIS: Attagene CIS-FACTORIAL HepG2 Assay for human Specificity Protein 1 (Sp1) (AID 2282961); conditions: HepG2 Sp1 cis-reporter transcription, actives raise or lower the signal
Sequence of Transcription factor Sp1 (Homo sapiens) (P08047 whole entry, looked up): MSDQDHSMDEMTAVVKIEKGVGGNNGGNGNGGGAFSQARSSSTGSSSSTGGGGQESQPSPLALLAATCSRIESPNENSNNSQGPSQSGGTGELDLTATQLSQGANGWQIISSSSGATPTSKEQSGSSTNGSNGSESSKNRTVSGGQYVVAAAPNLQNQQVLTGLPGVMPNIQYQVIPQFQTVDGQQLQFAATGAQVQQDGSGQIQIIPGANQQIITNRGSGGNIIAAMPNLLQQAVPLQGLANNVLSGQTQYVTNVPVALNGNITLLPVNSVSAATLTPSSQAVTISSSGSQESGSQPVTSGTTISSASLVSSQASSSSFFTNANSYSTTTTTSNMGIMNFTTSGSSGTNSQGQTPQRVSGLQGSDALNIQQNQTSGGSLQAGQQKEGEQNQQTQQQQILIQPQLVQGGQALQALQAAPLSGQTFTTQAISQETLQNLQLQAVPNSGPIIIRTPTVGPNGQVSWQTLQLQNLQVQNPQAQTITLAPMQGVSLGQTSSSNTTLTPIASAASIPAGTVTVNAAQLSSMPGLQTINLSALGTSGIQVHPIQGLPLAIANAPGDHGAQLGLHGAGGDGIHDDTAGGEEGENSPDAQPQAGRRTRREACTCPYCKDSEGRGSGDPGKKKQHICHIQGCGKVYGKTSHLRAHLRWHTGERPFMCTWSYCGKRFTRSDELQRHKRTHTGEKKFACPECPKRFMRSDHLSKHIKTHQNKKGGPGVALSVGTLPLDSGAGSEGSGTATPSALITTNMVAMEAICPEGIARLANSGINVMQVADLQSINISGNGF
Procedure, shortened: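 Measures mRNA induction of an Sp1-linked reporter in HepG2 cells 24 h post-dosing. Multiplexed reporters read by RT-PCR and capillary electrophoresis; DMSO serves as negative control and baseline.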

[7] = ATG_SREBP_CIS: Attagene CIS-FACTORIAL HepG2 Assay for human Sterol Regulatory Element Binding (SREBP) (AID 2282962); conditions: HepG2 Attagene cis-factorial SREBP reporter, mRNA; actives raise or lower the signal
Procedure, shortened: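 Values derive from bidirectional curve fitting with DMSO as baseline. The underlying measurement is reporter mRNA from cis-element-regulated units in transiently transfected HepG2, quantified by RT-PCR and capillary electrophoresis after 24 h exposure.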

[8] = molecular target: Signal transducer and activator of transcription 3 (Homo sapiens) (UniProt P40763); assay: ATG_STAT3_CIS: Attagene CIS-FACTORIAL HepG2 Assay for human Signal Transducer and Activator of Transcription 3 (STAT3) (AID 2282963); conditions: HepG2, Attagene cis-factorial STAT3 reporter transcription; actives raise or lower the signal
Sequence of Signal transducer and activator of transcription 3 (Homo sapiens) (P40763 whole entry, looked up, the tested form may be a part): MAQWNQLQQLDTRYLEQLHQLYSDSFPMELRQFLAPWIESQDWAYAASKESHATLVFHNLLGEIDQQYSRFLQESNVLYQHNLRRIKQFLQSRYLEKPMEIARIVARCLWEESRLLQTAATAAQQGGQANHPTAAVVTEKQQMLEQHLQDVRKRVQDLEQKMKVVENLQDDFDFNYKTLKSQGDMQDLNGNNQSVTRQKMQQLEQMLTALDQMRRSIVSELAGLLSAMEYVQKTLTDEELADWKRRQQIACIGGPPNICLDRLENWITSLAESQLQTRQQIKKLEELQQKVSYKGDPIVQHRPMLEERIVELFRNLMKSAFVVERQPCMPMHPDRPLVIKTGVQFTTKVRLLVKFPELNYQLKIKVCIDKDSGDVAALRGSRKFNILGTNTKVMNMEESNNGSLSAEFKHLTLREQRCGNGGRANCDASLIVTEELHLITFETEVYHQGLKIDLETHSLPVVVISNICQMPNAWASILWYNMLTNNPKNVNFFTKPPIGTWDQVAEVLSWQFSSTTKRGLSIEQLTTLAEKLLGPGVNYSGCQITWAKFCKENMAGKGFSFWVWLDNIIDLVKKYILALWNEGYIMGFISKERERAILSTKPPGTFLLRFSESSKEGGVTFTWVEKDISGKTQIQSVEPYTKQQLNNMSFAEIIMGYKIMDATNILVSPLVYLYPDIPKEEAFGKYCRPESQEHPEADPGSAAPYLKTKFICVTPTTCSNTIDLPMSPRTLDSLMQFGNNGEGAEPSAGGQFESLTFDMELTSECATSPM
Procedure, shortened: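 Fluorescence intensity of 6-FAM-labelled reporter fragments, separated by capillary electrophoresis after RT-PCR, gave the signal. Cells were HepG2 transfected with cis-element reporter units and treated 24 h; fitting was bidirectional relative to DMSO.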

[9] = ATG_TA_CIS: Attagene CIS-FACTORIAL HepG2 Assay for human TA Basal Promoter (AID 2282964); conditions: HepG2 Attagene CIS-factorial TA basal promoter reporter; actives raise or lower the signal
Procedure, shortened: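 Background internal-marker endpoint from a 52-component HepG2 cis-reporter panel. Cells treated 24 h; reporter transcripts quantified via RT-PCR and CE fluorescence against DMSO baseline.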

[10] = ATG_TCF_b_cat_CIS: Attagene CIS-FACTORIAL HepG2 Assay for human T-Cell-Factor with beta-catenin (TCF/b-cat) (AID 2282965); conditions: HepG2 TCF/beta-catenin cis-reporter transcription, actives raise or lower the signal
Procedure, shortened: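 HepG2 cells transiently transfected with cis-promoter-driven multiplexed reporter units; reporter mRNA measured 24 h after dosing by RT-PCR, FAM labelling, HpaI digestion and capillary electrophoresis. Bidirectional fitting relative to DMSO baseline.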

CC(C)=CCC[C@H](C)CCO
outcome [1]: inactive | outcome [2]: inactive | outcome [3]: inactive | outcome [4]: inactive | outcome [5]: inactive | outcome [6]: inactive | outcome [7]: inactive | outcome [8]: inactive | outcome [9]: inactive | outcome [10]: inactive

CC(C)(C)c1n[nH]c(=O)n(N)c1=O
outcome [1]: inactive | outcome [2]: inactive | outcome [3]: inactive | outcome [4]: inactive | outcome [5]: inactive | outcome [6]: inactive | outcome [7]: inactive | outcome [8]: inactive | outcome [9]: inactive | outcome [10]: inactive

C=C[Si](OC(C)=O)(OC(C)=O)OC(C)=O
outcome [1]: inactive | AC50 [2]: 3.6 µM (active) | outcome [3]: inactive | outcome [4]: inactive | outcome [5]: inactive | outcome [6]: inactive | outcome [7]: inactive | outcome [8]: inactive | outcome [9]: inactive | outcome [10]: inactive

CCCCCCCCCCOC(C)=O
outcome [1]: inactive | outcome [2]: inactive | outcome [3]: inactive | outcome [4]: inactive | outcome [5]: inactive | outcome [6]: inactive | outcome [7]: inactive | outcome [8]: inactive | outcome [9]: inactive | outcome [10]: inactive

CCCC(C)CCC(C)=O (stereo not given)
outcome [1]: inactive | outcome [2]: inactive | outcome [3]: inactive | outcome [4]: inactive | outcome [5]: inactive | outcome [6]: inactive | outcome [7]: inactive | outcome [8]: inactive | outcome [9]: inactive | outcome [10]: inactive

O=C(/C=C/C=C/c1ccc2c(c1)OCO2)N1CCCCC1
outcome [1]: inactive | AC50 [2]: 2.37 µM (active) | outcome [3]: inactive | outcome [4]: inactive | outcome [5]: inactive | outcome [6]: inactive | outcome [7]: inactive | outcome [8]: inactive | AC50 [9]: 66.9 µM (active) | outcome [10]: inactive

O=C(c1ccccc1)C1CCC1
outcome [1]: inactive | outcome [2]: inactive | outcome [3]: inactive | outcome [4]: inactive | outcome [5]: inactive | outcome [6]: inactive | outcome [7]: inactive | outcome [8]: inactive | outcome [9]: inactive | outcome [10]: inactive

O=C(O)CCCC[C@@H]1SC[C@@H]2NC(=O)N[C@@H]21
outcome [1]: inactive | outcome [2]: inactive | outcome [3]: inactive | outcome [4]: inactive | outcome [5]: inactive | outcome [6]: inactive | outcome [7]: inactive | outcome [8]: inactive | outcome [9]: inactive | outcome [10]: inactive

O=C(O)Cc1c(Cl)ccc(Cl)c1Cl
outcome [1]: inactive | outcome [2]: inactive | outcome [3]: inactive | outcome [4]: inactive | outcome [5]: inactive | outcome [6]: inactive | outcome [7]: inactive | outcome [8]: inactive | outcome [9]: inactive | outcome [10]: inactive

CCCOC(=O)CCCCC(=O)OCCC
outcome [1]: inactive | AC50 [2]: 65.4 µM (active) | outcome [3]: inactive | outcome [4]: inactive | outcome [5]: inactive | outcome [6]: inactive | outcome [7]: inactive | outcome [8]: inactive | outcome [9]: inactive | outcome [10]: inactive

Cc1oncc1C(=O)Nc1ccc(C(F)(F)F)cc1
outcome [1]: inactive | outcome [2]: inactive | AC50 [3]: 100 µM (active) | outcome [4]: inactive | outcome [5]: inactive | outcome [6]: inactive | outcome [7]: inactive | outcome [8]: inactive | outcome [9]: inactive | outcome [10]: inactive

COCC(C)N (stereo not given)
outcome [1]: inactive | AC50 [2]: 83.6 µM (active) | outcome [3]: inactive | outcome [4]: inactive | outcome [5]: inactive | outcome [6]: inactive | outcome [7]: inactive | outcome [8]: inactive | outcome [9]: inactive | outcome [10]: inactive

C=CCCCCCCCCC(=O)OCCCC
outcome [1]: inactive | AC50 [2]: 42.1 µM (active) | outcome [3]: inactive | outcome [4]: inactive | outcome [5]: inactive | outcome [6]: inactive | outcome [7]: inactive | outcome [8]: inactive | outcome [9]: inactive | outcome [10]: inactive

O=C1CCC(=O)N1Cl
outcome [1]: inactive | outcome [2]: inactive | outcome [3]: inactive | outcome [4]: inactive | outcome [5]: inactive | outcome [6]: inactive | outcome [7]: inactive | outcome [8]: inactive | outcome [9]: inactive | outcome [10]: inactive

CCN(CCO)c1cccc(C)c1
outcome [1]: inactive | AC50 [2]: 27.8 µM (active) | outcome [3]: inactive | outcome [4]: inactive | outcome [5]: inactive | outcome [6]: inactive | outcome [7]: inactive | outcome [8]: inactive | outcome [9]: inactive | outcome [10]: inactive

OCCCS
outcome [1]: inactive | outcome [2]: inactive | outcome [3]: inactive | outcome [4]: inactive | outcome [5]: inactive | outcome [6]: inactive | outcome [7]: inactive | outcome [8]: inactive | outcome [9]: inactive | outcome [10]: inactive

COC=O
outcome [1]: inactive | outcome [2]: inactive | outcome [3]: inactive | outcome [4]: inactive | outcome [5]: inactive | outcome [6]: inactive | outcome [7]: inactive | outcome [8]: inactive | outcome [9]: inactive | outcome [10]: inactive

CN(C)CCCN(C)C
outcome [1]: inactive | outcome [2]: inactive | outcome [3]: inactive | outcome [4]: inactive | outcome [5]: inactive | outcome [6]: inactive | outcome [7]: inactive | outcome [8]: inactive | outcome [9]: inactive | outcome [10]: inactive

C[Si](C)(CCCN)O[Si](C)(C)CCCN
outcome [1]: inactive | outcome [2]: inactive | outcome [3]: inactive | outcome [4]: inactive | outcome [5]: inactive | outcome [6]: inactive | AC50 [7]: 54.5 µM (active) | outcome [8]: inactive | outcome [9]: inactive | outcome [10]: inactive

O=C(OCC1CCC2OC2C1)C1CCC2OC2C1 (stereo not given)
outcome [1]: inactive | outcome [2]: inactive | outcome [3]: inactive | outcome [4]: inactive | outcome [5]: inactive | outcome [6]: inactive | outcome [7]: inactive | outcome [8]: inactive | outcome [9]: inactive | outcome [10]: inactive

CC=CC(F)(F)C(F)(F)C(F)(F)F
outcome [1]: inactive | outcome [2]: inactive | outcome [3]: inactive | outcome [4]: inactive | outcome [5]: inactive | outcome [6]: inactive | outcome [7]: inactive | outcome [8]: inactive | outcome [9]: inactive | outcome [10]: inactive

O=C(O)CCCCCCCCCC(=O)O
outcome [1]: inactive | outcome [2]: inactive | outcome [3]: inactive | outcome [4]: inactive | outcome [5]: inactive | outcome [6]: inactive | outcome [7]: inactive | outcome [8]: inactive | outcome [9]: inactive | outcome [10]: inactive

O=S(=O)(O)c1ccccc1C=Cc1ccc(-c2ccc(C=Cc3ccccc3S(=O)(=O)O)cc2)cc1
outcome [1]: inactive | outcome [2]: inactive | outcome [3]: inactive | outcome [4]: inactive | outcome [5]: inactive | outcome [6]: inactive | outcome [7]: inactive | outcome [8]: inactive | outcome [9]: inactive | outcome [10]: inactive

Cc1ccc(C(C)(C)C)cc1
outcome [1]: inactive | outcome [2]: inactive | outcome [3]: inactive | outcome [4]: inactive | outcome [5]: inactive | outcome [6]: inactive | outcome [7]: inactive | outcome [8]: inactive | outcome [9]: inactive | outcome [10]: inactive
